Laboratory results taken from ChEMBL document CHEMBL4513216, “Probing the Open Global Health Chemical Diversity Library for Multistage-Active Starting Points for Next-Generation Antimalarials” (ACS Infect Dis, 2020).
Hit rate of the full screen: of about 69,000 compounds, about 8,600 (12%) showed an effect of 50% or more. The full list was thinned out, with strong results kept by preference.

Tested on: Plasmodium berghei
Assay: Screen against P. berghei liver stage (PbLuc), transformed with Luciferase, at 10uM
Format: functional, HepG2
Details: tested at 10 uM

Row | SMILES | INHIBITION
1 | O=C(Cc1cccs1)N1CCC(O)(CN2CCc3ccccc3C2)C1 (configuration not stated) | 38.2%
2 | CN(C)c1cc(C2CCCN(S(=O)(=O)c3cn[nH]c3)C2)ccn1 (configuration not stated) | 85.7%
3 | Cc1nc2cc(OCc3nc(C(=O)NC(CO)CO)co3)ccc2s1 | 29.4%
4 | Cc1cnc(C(=O)N2Cc3ncn(C)c3C(COCC(C)C)C2)cn1 (configuration not stated) | 43%
5 | CN(CC(N)=O)CC1(c2ccc(Br)cc2)CC1 | -28.4%
6 | O=C(Cc1ccccc1F)N1CCN(C(=O)c2ccoc2)CC1 | 16.6%
7 | O=C(NCC1CC1)C1CSCN1S(=O)(=O)c1ccccc1 (configuration not stated) | -35.9%
8 | Cc1ccc(CN(C)C(C(=O)O)c2ccc3c(c2)OCO3)o1 (configuration not stated) | 8.51%
9 | CC1CC2(CCN(C(=O)c3csnn3)CC2)c2ccccc21 (configuration not stated) | 15.9%
10 | Cc1nc(CN(C)CC2CCCN(CCc3ccc(Cl)cc3)C2)n(C)n1 (configuration not stated) | 39.3%
11 | O=C(NC1CCCc2c1[nH]c1ccc(F)cc21)c1n[nH]c2c1CCC2 (configuration not stated) | 61.2%
12 | O=C(NCC(O)COc1ccc(C(F)(F)F)cc1)Nc1nncs1 (configuration not stated) | 14.8%
13 | CC(C)c1nccc(CN2CCCC(O)(CN3CCCC3)C2)n1 (configuration not stated) | 62%
14 | O=C(COc1cccc2c1CCC2=O)NCCSc1ccccc1 | -66.3%
15 | c1ccc2cc(OCCCN3CCn4c(nnc4C4CC4)C3)ccc2c1 | 35.9%
16 | CCNc1nc(C)c(C(=O)N(C)Cc2nc(CC)no2)s1 | 20.9%

Row | SMILES | INHIBITION
17 | Cc1nc(C(C)C)sc1C(C)N(C)C(=O)c1ccc(=O)n(C)n1 (configuration not stated) | -19.7%
18 | Cn1cccc1C(=O)N1CC[C@H]2[C@H]1CCN2CC1CC1 | 55.6%
19 | COc1cccc(OCC2CCCN(Cc3ccncc3)C2)c1 (configuration not stated) | 1.74%
20 | Cc1nocc1C(=O)N1CCCC2(CCN(c3ccsc3)C2=O)C1 (configuration not stated) | -107%
21 | Cc1nn(C)c(N(C)C)c1CNCCS(C)(=O)=O | -21.915%
22 | CN(C)CCN1CCOCC2(CCCN(C(=O)Cc3ccccc3)C2)C1 (configuration not stated) | 29%
23 | Cc1nc(C2CCCN(C(=O)c3ccc(S(C)(=O)=O)cc3)C2)no1 (configuration not stated) | -29.8%
24 | CCOCCN1CCN(Cc2nc(C3CC3)no2)CC1CC (configuration not stated) | 38.7%
25 | O=C(C1=CCCC1)N1CCC[C@]2(C[C@@H](Oc3ncccc3F)CO2)C1 | 23.5%
26 | Cc1cnn(C2CCCN(C(=O)Cc3cn4ccsc4n3)C2)c1 (configuration not stated) | -9%
27 | CC(NC(=O)c1cccs1)C(=O)Nc1cccnc1N1CCCCC1 (configuration not stated) | -36.3%
28 | OC(CNCCc1nnc2ccccn12)c1ccc(F)c(F)c1 (configuration not stated) | -55.3%
29 | CCNC(=O)CN1CCN(c2cc(C)nc(-c3ccncc3)n2)CC1 | 48.1%
30 | COc1ccc(C2CCCN2C(=O)NCCCn2ccnc2)cc1 (configuration not stated) | 54.45%
31 | CC1N(c2cnn(C)c2)C(=O)COC12CCN(Cc1ccco1)CC2 (configuration not stated) | 16.6%
32 | Cc1ncsc1C(=O)NCc1cccs1 | 35.8%
